From PubChem
Myeloid diff 2: induction of myeloid progenitor differentiation, primary screen, cell-based, flow cytometry, MLPCN library; ER-HoxA9 myeloid progenitors, lysozyme-GFP differentiation; calls only at 10 µM; 360,000 compounds, 1% hits;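 active = normalized GFP-positive differentiation at or above the plate's own cutoff, the solvent-only control mean plus 3 SD; inconclusive = no clear call, values can overlap the other calls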;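 also: cells exposed to compound for four days before flow analysis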
Granule exo inh: LAMP-1 surface exposure blockers, TALL-104 cells – cell-based, flow cytometry, MLPCN library, primary screen; inhibition, % at 10 µM; 360,000 compounds, 0.66% hits; TALL-104 LAMP-1 surface exposure; cells stimulated with thapsigargin and PMA;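 active = inhibition above about 55%, limit read from the data; inconclusive = no clear call, values can overlap the other calls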
ABCB6 inh 2: ABCB6 transporter inhibitors, primary screen, K562-ABCB6 cells, flow cytometry, MLPCN library. AID 602162, 2011. ATP-binding cassette sub-family B member 6 (Homo sapiens), Q9NP58. 360,000 compounds, 0.19% hits. fluorescence ratio to DMSO, % at 10 µM. K562-ABCB6 porphyrin accumulation, 1 h; active compounds read low;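 active = fluorescence ratio to DMSO below 75%, the collection mean minus 3 SD; inconclusive = too few cells collected in the well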;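 also: signal is porphyrin accumulated inside mitochondria; 100% equals median channel fluorescence of DMSO control wells; lower ratio means ABCB6 inhibition with less porphyrin fluorescence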
Target sequence (Q9NP58 whole entry, looked up): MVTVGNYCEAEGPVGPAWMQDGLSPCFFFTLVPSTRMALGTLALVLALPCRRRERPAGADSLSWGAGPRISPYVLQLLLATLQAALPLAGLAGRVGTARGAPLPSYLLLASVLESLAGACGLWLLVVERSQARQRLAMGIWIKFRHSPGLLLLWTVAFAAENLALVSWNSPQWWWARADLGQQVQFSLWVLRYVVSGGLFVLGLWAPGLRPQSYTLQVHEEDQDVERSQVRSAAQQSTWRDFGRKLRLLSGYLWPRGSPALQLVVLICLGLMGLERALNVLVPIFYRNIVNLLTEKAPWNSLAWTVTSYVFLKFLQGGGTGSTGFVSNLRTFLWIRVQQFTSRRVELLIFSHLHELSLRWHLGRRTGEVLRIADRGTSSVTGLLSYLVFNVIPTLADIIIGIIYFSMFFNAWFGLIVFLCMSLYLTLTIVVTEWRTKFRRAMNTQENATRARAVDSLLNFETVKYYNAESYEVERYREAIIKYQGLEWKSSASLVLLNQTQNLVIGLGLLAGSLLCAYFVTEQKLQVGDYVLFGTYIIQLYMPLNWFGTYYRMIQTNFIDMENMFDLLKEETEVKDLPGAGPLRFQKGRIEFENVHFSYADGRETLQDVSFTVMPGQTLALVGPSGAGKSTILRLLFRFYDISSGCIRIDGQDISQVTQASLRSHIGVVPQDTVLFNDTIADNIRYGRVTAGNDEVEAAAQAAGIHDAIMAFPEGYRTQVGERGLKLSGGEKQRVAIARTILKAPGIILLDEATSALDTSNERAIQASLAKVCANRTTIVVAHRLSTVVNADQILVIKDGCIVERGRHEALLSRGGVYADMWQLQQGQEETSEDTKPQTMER
Myeloid diff: inducers of myeloid progenitor differentiation, confirmation, cell-based, GFP/Mac1 flow cytometry, cherry pick 01 | ER-HoxA9 myeloid progenitors, GFP/Mac1 double-positive flow | shares compounds with Myeloid diff 2 | 2,300 compounds, 2% hits | calls only;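 active = share of green or green-and-red cells above 9 and 9% in run 1 or 4 and 3% in run 2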
GFP autofluor: compound fluorescence in myeloid differentiation counter-screen; ER-HoxA9 myeloid progenitors, no estrogen, GFP autofluorescence flow cytometry; vehicle wells 0%, positive control 100%; fluorescence response, % (no concentration beside the values); shares compounds with Myeloid diff 2; 2,300 compounds, 7.4% hits;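 active = over 5% cells positive for green fluorescent reporter, or over 2% positive for both it and APC stain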;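 also: range taken on the double positive population between DMSO and positive control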
An asterisk follows results filed as active; i = inactive; ? = inconclusive; · = not tested or not shown; + = active, no number. This is a sample that favours compounds with a hit; in the whole collection about 1.8% have one here.

SMILES | Myeloid diff 2 | Granule exo inh | ABCB6 inh 2 | Myeloid diff | GFP autofluor
O=C(NCCc1ccccc1)C1CCCN1C(=O)Nc1ccc(F)cc1 (stereo unspecified) | + | -0.8 | 102.0 | i | 0.4
Fc1ccc(C(c2nnnn2C2CCCC2)N2CCN(Cc3ccncc3)CC2)cc1 (stereo unspecified) | + | -1.0 | 99.0 | i | 0.0
O=C(/C=C/c1ccco1)Nc1cccc(S(=O)(=O)N2CCOCC2)c1 | i | 1.7 | 99.0 | · | ·
CSc1ccc(CN2CCC(C)(Oc3ccccc3F)C2)cc1 (stereo unspecified) | i | -6.4 | 98.0 | · | ·
CCOC(=O)C1(CCOc2ccccc2)CCN(Cc2cnc(SC)nc2)CC1 | i | 1.2 | 89.0 | · | ·
CCOc1ccc(N=c2scc(-c3ccccc3)n2CCO)cc1 | i | -0.8 | 92.0 | · | ·
CCn1c(N2CCN(C(=O)c3ccco3)CC2)nc2ccccc21 | i | -4.2 | 100.0 | · | ·
Nc1ccc(-c2nc3cc(N)ccc3o2)cc1 | i | -4.4 | 97.0 | · | ·
CC(C)(C)OC(=O)NCCCCCNC(=O)c1[nH]cnc1C(=O)Nc1cc(Br)ccc1F | i | 2.4 | 98.0 | · | ·
O=C(COC(=O)[C@@H]1CCCN1C(=O)c1cccs1)Nc1cccc(Cl)c1 | i | 23.3 | 95.0 | · | ·
Cc1cc(Br)cn2c(Cc3ccccc3)c(-c3ccc(F)cc3)nc12 | i | -0.7 | 101.0 | · | ·
COc1ccc(CCNC(=O)COc2ncnc3cc([N+](=O)[O-])ccc23)cc1 | i | -4.1 | 102.0 | · | ·
O=C1C(=Cc2ccco2)CCC1=Cc1ccco1 | i | -0.5 | 105.0 | · | ·
Cc1ccc(-n2nc(-c3ccccc3)cc2Nc2ccccc2N)cc1 | i | -0.7 | 99.0 | · | ·
COc1ccc(S(=O)(=O)N2CCCCC2)cc1NC(=O)Cc1ccsc1 | i | 4.5 | 94.0 | · | ·
O=C(COC(=O)CCS(=O)(=O)c1ccccc1)Nc1ccc(N2CCCCC2)cc1 | i | 0.4 | 100.0 | · | ·
COc1ccc(CCNC(=O)C(=O)NCC2CCCN2S(=O)(=O)c2ccccc2)cc1OC (stereo unspecified) | i | -4.0 | 92.0 | · | ·
CCc1nnc(NS(=O)(=O)c2ccc(NC(=S)NC(=O)/C=C/c3ccccc3)cc2)s1 | i | -10.7 | 103.0 | · | ·
COc1cc(C2(c3ccc(O)c(OC)c3)C(=O)N(C)c3ccc(C)cc32)ccc1O | i | -0.9 | 98.0 | · | ·
O=C(NC(=S)Nc1ccccc1O)c1cncc(Br)c1 | i | -0.3 | 110.0 | i | 10.5*
COc1ccc(Cn2cc(Cn3c4ccccc4c(=O)n3C(C)C)nn2)cc1 | i | 3.8 | 99.0 | · | ·
CC(/C=C/c1ccc(N(C)C)cc1)=N\N=C1\NC(=O)CC(C(=O)Nc2ccccc2)S1 (stereo unspecified) | i | 0.0 | 111.0 | · | ·
COc1ccc(S(=O)(=O)N(C)C[C@@H]2Oc3cc(C#CC4CCCCC4)ccc3S(=O)(=O)N([C@@H](C)CO)C[C@@H]2C)cc1 | i | 0.5 | 99.0 | i | 0.0
CCC(=O)N(Cc1cc2cc(OC)ccc2[nH]c1=O)c1ccccc1OC | i | -7.6 | 94.0 | · | ·
O=S(=O)(NCc1ccc(F)cc1)c1ccccc1Br | i | -4.1 | 81.0 | · | ·
SMILES | Myeloid diff 2 | Granule exo inh | ABCB6 inh 2 | Myeloid diff | GFP autofluor
COc1ccc(-n2nc(C(=O)NCC(=O)O)c3ccccc3c2=O)cc1 | i | -1.4 | 98.0 | · | ·
COc1ccc(CC(=O)NN2C(=O)c3ccccc3C2=O)cc1 | + | -2.2 | 100.0 | i | 0.0
CCOc1cc(C)nc(NCc2ccccc2)n1 | + | 2.1 | 88.0 | i | 3.7
CCOC(=O)c1sc(NC(=O)CCN2C(=O)c3ccccc3C2=O)c(C(=O)OCC)c1C | i | -0.3 | 97.0 | · | ·
CCN1/C(=C/C(=O)c2ccco2)Sc2ccccc21 | i | 1.8 | 113.0 | · | ·
Cc1ccc(NC(=O)Cn2nnc(C(=O)NCc3ccccc3)c2N)cc1C | i | -0.9 | 100.0 | · | ·
Cn1c(SCC(=O)NC2CCCc3ccccc32)nnc1C1CC1 (stereo unspecified) | i | -7.5 | 99.0 | · | ·
Cn1c(-c2ccccc2)c[n+]2c1-c1ccccc1C2 | i | 2.0 | 100.0 | + | 0.0
COc1ccccc1C(CNC(=O)c1cccc(S(=O)(=O)N2c3ccccc3CC2C)c1)N(C)C (stereo unspecified) | i | -8.0 | 100.0 | · | ·
O=C(O)c1cccc(NC2=C(Cl)C(=O)c3ccccc3C2=O)c1 | + | 31.4 | 102.0 | i | 0.8
CN1CCN(S(=O)(=O)c2cccs2)CC1 | i | 3.6 | 100.0 | · | ·
CC(=O)NCCNc1nc2cc(-c3ccsc3)sc2c(=O)n1C | i | -0.9 | 99.0 | · | ·
CCNC(=O)C1(C)CCCN(CCOc2ccc(OC)cc2)C1 (stereo unspecified) | i | 9.6 | 95.0 | · | ·
COc1ccc2ccccc2c1CNC(=O)CC1C(=O)NCCN1CC(C)C (stereo unspecified) | + | 19.7 | 108.0 | i | 0.5
CC(C)Oc1ccccc1C1NC(=O)CCC1[N+](=O)[O-] (stereo unspecified) | i | 5.0 | 109.0 | i | 0.0
CCCn1c2ccc(C)cc2c2nnc(SCCN3CCCCC3)nc21 | i | 42.0 | 97.0 | · | ·
Cc1ccc(/C=C(\NC(=O)c2ccccc2)C(=O)OCc2ccccc2)cc1 | i | -6.6 | 101.0 | · | ·
NC(=O)C1=CC2C3C=CC2(O)C(=O)OC3O1 (stereo unspecified) | ? | -1.6 | 104.0 | · | ·
c1cc2c(cc1C1CCCCC1)c1c3n2CCN=C3CCC1 | i | 7.2 | 108.0 | · | ·
COc1ccccc1-c1cc(C(=O)NC2CCN(C)CC2)c2ccc(Cl)c(C)c2n1 | + | 52.2 | 104.0 | i | 0.0
CC(=O)C1=C(C)Nc2ncnn2C1c1ccc(Br)cc1 (stereo unspecified) | i | -18.1 | 90.0 | · | ·
CC1C/C(=N/O)C(C)CN1 (stereo unspecified) | i | 6.3 | 94.0 | · | ·
O=C(O)CCNC(=O)/C(=C/C=C/c1ccccc1)NC(=O)c1ccccc1 | i | 3.4 | 101.0 | · | ·
CC(C)(C)NS(=O)(=O)c1ccc(CCC(=O)Nc2ccc3c(c2)OCCO3)cc1 | i | 1.6 | 105.0 | · | ·
O=C(CN1C(=O)c2cccnc2Oc2ccc(Cl)cc21)Nc1ccccc1F | + | -2.2 | 112.0 | i | 0.4
Cc1cccc(N2CCN(C(=O)c3cccc(S(=O)(=O)N4CCOCC4)c3)CC2)c1C | i | 13.6 | 93.0 | · | ·
